The text below walks through data of PubChem BioAssay (EPA / NIEHS).

What all share (details): mRNA level, 48 h; actives raise or lower the signal
Read-out in assay [1]: Early growth response protein 1 (EGR1) transcription factor, EGR1 (gene 1958)
As to the kind of experiment: LTEA_HepaRG_EGR1: Life Technologies and Expression Analysis (LTEA) Assay for Early growth response protein 1 (EGR1) transcription factor using HepaRG (AID 2283490). In outline: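 HepaRG, 48 h exposure, 8-pt half-log series from 100 uM, 0.5% DMSO vehicle; EGR1 transcript by TaqMan qRT-PCR (Fluidigm array), housekeeping-normalized; bidirectional fit relative to DMSO baseline.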

Read-out in assay [2]: Ezrin (EZR), EZR (gene 7430)
As to the kind of experiment: LTEA_HepaRG_EZR: Life Technologies and Expression Analysis (LTEA) Assay for Ezrin (EZR) using HepaRG (AID 2283491). The essentials: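 EZR transcript levels came from Fluidigm qRT-PCR and were normalized to three housekeeping genes after 48 h chemical exposure of HepaRG cells. Dosing used an 8-point half-log series with a 100 uM top concentration in 0.5% DMSO, tested in duplicate; both directions were fitted versus vehicle.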

Read-out in the next assay: CYP3A5 (gene 1577)
Description: LTEA_HepaRG_CYP3A5: Life Technologies and Expression Analysis (LTEA) Assay for CYP3A5 using HepaRG (AID 2283493). The essentials:
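Readout was CYP3A5 mRNA by qRT-PCR. HepaRG cultures were exposed for 48 h in serum-free induction medium to chemicals at up to 100 uM, and responses were fitted in both directions relative to DMSO vehicle.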

Read-out in assay [3]: Fatty Acid-Binding Protein 1 (FABP1), FABP1 (gene 2168)
Description: LTEA_HepaRG_FABP1: Life Technologies and Expression Analysis (LTEA) Assay for Fatty Acid-Binding Protein 1 (FABP1) using HepaRG (AID 2283494). The essentials: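 qRT-PCR readout of FABP1 transcript (normalized to three housekeeping genes) after 48 h chemical exposure of HepaRG cells; eight concentrations, half-log steps, max 100 uM, 0.5% DMSO vehicle; gain or loss fitted relative to DMSO baseline.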

Read-out in assay [4]: Cytochrome P450 4A22 (Homo sapiens) (UniProt Q5TCH4)
Description: LTEA_HepaRG_CYP4A22: Life Technologies and Expression Analysis (LTEA) Assay for Cytochrome P450 4A22 (CYP4A22) using HepaRG (AID 2283495). The essentials:
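Readout is CYP4A22 transcript induction or loss, quantified by qRT-PCR and normalized to ACTB, GAPDH and POLR2A. Human HepaRG cells receive test chemicals for 48 h at eight half-log concentrations from 100 uM in 0.5% DMSO.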

Read-out in assay [5]: Cytochrome P450 7A1 (Homo sapiens) (UniProt P22680)
As to the kind of experiment: LTEA_HepaRG_CYP7A1: Life Technologies and Expression Analysis (LTEA) Assay for Cytochrome P450 7A1 (CYP7A1) using HepaRG (AID 2283496). The essentials:
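Using 0.5% DMSO as vehicle and baseline, chemicals were tested in duplicate over an 8-point range from 100 uM on HepaRG cells for 48 h; qRT-PCR signals were normalised to ACTB, GAPDH and POLR2A.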

Read-out in assay [6]: Glutathione S-Transferase (GSTA2), GSTA2 (gene 2939)
As to the kind of experiment: LTEA_HepaRG_GSTA2: Life Technologies and Expression Analysis (LTEA) Assay for Glutathione S-Transferase (GSTA2) using HepaRG (AID 2283497). The essentials: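 qRT-PCR readout of GSTA2 transcript, normalized to three housekeeping genes, fitted bidirectionally against 0.5% DMSO baseline. Differentiated HepaRG cells received compound for 48 h at 8 concentrations (top 100 uM, half-log steps).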

Read-out in assay [7]: Glutamate-cysteine ligase catalytic (GCLC), GCLC (gene 2729)
As to the kind of experiment: LTEA_HepaRG_GCLC: Life Technologies and Expression Analysis (LTEA) Assay for Glutamate-cysteine ligase catalytic (GCLC) using HepaRG (AID 2283498). The essentials: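 HepaRG, 48 h exposure, 8-pt half-log series from 100 uM, 0.5% DMSO vehicle; TaqMan qRT-PCR for GCLC mRNA, housekeeping-normalized; bidirectional curve fit vs DMSO baseline.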

Read-out in assay [8]: Glutamate-cysteine ligase regulatory (GCLM), GCLM (gene 2730)
Description: LTEA_HepaRG_GCLM: Life Technologies and Expression Analysis (LTEA) Assay for Glutamate-cysteine ligase regulatory (GCLM) using HepaRG (AID 2283500). In outline:
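In this multiplexed HepaRG gene-expression assay, GCLM mRNA change after 48 h treatment (8 concentrations, max 100 uM) was scored against DMSO by bidirectional curve fitting.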

Read-out in assay [9]: Glutathione S-transferase M3 (GSTM3), GSTM3 (gene 2947)
Description: LTEA_HepaRG_GSTM3: Life Technologies and Expression Analysis (LTEA) Assay for Glutathione S-transferase M3 (GSTM3) using HepaRG (AID 2283501). The essentials:
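HepaRG, plated 48 h, then serum-free induction medium; test chemical 48 h, duplicate; 100 uM top, half-log x8, 0.5% DMSO. Read-out: GSTM3 mRNA (TaqMan qRT-PCR, Fluidigm array). Bidirectional fit vs DMSO.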

Read-out in assay [10]: Heat shock 70 kDa protein 1 (HSPA1A), gene 3303
As to the kind of experiment: LTEA_HepaRG_HSPA1A: Life Technologies and Expression Analysis (LTEA) Assay for Heat shock 70 kDa protein 1 (HSPA1A) using HepaRG (AID 2283502). In outline:
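An oxidative-stress marker readout: HepaRG cells treated 48 h in duplicate with an eight-point series (highest 100 uM) had HSPA1A mRNA quantified by TaqMan qRT-PCR. Activity was fitted in both directions using 0.5% DMSO as baseline.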

Read-out in assay [11]: Hypoxia-inducible factor 1-alpha (Homo sapiens) (UniProt Q16665)
Description: LTEA_HepaRG_HIF1A: Life Technologies and Expression Analysis (LTEA) Assay for Hypoxia-inducible factor 1 (HIF1A) Trancription factor using HepaRG (AID 2283503).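 Note: HIF1A transcript by TaqMan qRT-PCR normalized to ACTB GAPDH and POLR2A.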 The essentials:
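Gain- or loss-of-signal HIF1A mRNA changes are fitted against a DMSO baseline. HepaRG cultures receive eight concentrations, highest 100 uM, for 48 h in serum-free induction medium with 0.5% DMSO.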

Read-out in assay [12]: 3-Hydroxy-3-Methylglutaryl-CoA Synthase 2 (HMGCS2), HMGCS2 (gene 3158)
Description: LTEA_HepaRG_HMGCS2: Life Technologies and Expression Analysis (LTEA) Assay for 3-Hydroxy-3-Methylglutaryl-CoA Synthase 2 (HMGCS2) using HepaRG (AID 2283504). The essentials:
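HepaRG, plated 48 h then switched to serum-free induction media; cmpd 8-pt, max 100 uM, 1/2-log, 0.5% DMSO, n=2, 48 h. HMGCS2 mRNA by Fluidigm TaqMan qRT-PCR, ACTB/GAPDH/POLR2A norm; bidirectional fit vs DMSO.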

Read-out in the next assay: HGF (gene 3082)
Description: LTEA_HepaRG_HGF: Life Technologies and Expression Analysis (LTEA) Assay for Hepatocyte Growth Facto (HGF) using HepaRG (AID 2283505). In outline:
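Read-out is HGF transcript level by qRT-PCR, normalized to three housekeeping genes, fitted bidirectionally against 0.5% DMSO vehicle. Human HepaRG cells received test chemicals for 48 h at up to 100 uM.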

Read-out in assay [13]: Insulin Like Growth Factor 1 (IGF1), IGF1 (gene 3479)
As to the kind of experiment: LTEA_HepaRG_IGF1: Life Technologies and Expression Analysis (LTEA) Assay for Insulin Like Growth Factor 1 (IGF1) using HepaRG (AID 2283506). In outline:
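Endpoint: IGF1 mRNA change by qRT-PCR, housekeeping-normalized, fitted bidirectionally relative to 0.5% DMSO vehicle. Human HepaRG cells were treated 48 h in serum-free induction medium, eight half-log concentrations topping at 100 uM.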

Read-out in assay [14]: Intercellular Adhesion Molecule 1 (ICAM1), ICAM1 (gene 3383)
Description: LTEA_HepaRG_ICAM1: Life Technologies and Expression Analysis (LTEA) Assay for Intercellular Adhesion Molecule 1 (ICAM1) using HepaRG (AID 2283507). In outline:
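Readout is qRT-PCR mRNA level, normalized to three housekeeping genes and fitted bidirectionally against 0.5% DMSO vehicle. Human HepaRG cultures received compound for 48 h, top concentration 100 uM with half-log dilutions.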

Read-out in assay [15]: Interleukin 6 (IL6), IL6 (gene 3569)
As to the kind of experiment: LTEA_HepaRG_IL6: Life Technologies and Expression Analysis (LTEA) Assay for Interleukin 6 (IL6) using HepaRG (AID 2283509). The essentials: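 qRT-PCR read-out of IL6 transcript, normalized to three housekeeping genes, after 48 h chemical exposure of HepaRG cells; 8-point half-log series, top 100 uM, 0.5% DMSO vehicle. Bidirectional curve fitting against DMSO baseline.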

Read-out in assay [16]: Cytochrome P450 3A7 (Homo sapiens) (UniProt P24462)
As to the kind of experiment: LTEA_HepaRG_CYP3A7: Life Technologies and Expression Analysis (LTEA) Assay for CYP3A7 using HepaRG (AID 2283492). In outline:
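Human HepaRG liver cells, 48 h post-plating, switched to serum-free induction medium and exposed in duplicate for 48 h. Dosing: 100 uM top, half-log dilutions, 8 points, 0.5% DMSO vehicle. Read-out: CYP3A7 mRNA, gain or loss fitted against DMSO baseline.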

Read-out in assay [17]: growth arrest and DNA damage 45 (GADD45G), GADD45G (gene 10912)
As to the kind of experiment: LTEA_HepaRG_GADD45G: Life Technologies and Expression Analysis (LTEA) Assay for growth arrest and DNA damage 45 (GADD45G) using HepaRG (AID 2283499). The essentials: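 Gain or loss of GADD45G mRNA, quantified by TaqMan qRT-PCR against three housekeeping genes, is fitted in both directions relative to 0.5% DMSO. Human HepaRG cultures receive test chemical for 48 h at up to 100 uM.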

The source made the active and inactive calls. Rule for the calls: active = hit-call score of the fitted dose curve at least 0.9, where 1 is the maximum; inactive = score below 0.9.

Chain of Hypoxia-inducible factor 1-alpha (Homo sapiens) (Q16665 whole entry, looked up): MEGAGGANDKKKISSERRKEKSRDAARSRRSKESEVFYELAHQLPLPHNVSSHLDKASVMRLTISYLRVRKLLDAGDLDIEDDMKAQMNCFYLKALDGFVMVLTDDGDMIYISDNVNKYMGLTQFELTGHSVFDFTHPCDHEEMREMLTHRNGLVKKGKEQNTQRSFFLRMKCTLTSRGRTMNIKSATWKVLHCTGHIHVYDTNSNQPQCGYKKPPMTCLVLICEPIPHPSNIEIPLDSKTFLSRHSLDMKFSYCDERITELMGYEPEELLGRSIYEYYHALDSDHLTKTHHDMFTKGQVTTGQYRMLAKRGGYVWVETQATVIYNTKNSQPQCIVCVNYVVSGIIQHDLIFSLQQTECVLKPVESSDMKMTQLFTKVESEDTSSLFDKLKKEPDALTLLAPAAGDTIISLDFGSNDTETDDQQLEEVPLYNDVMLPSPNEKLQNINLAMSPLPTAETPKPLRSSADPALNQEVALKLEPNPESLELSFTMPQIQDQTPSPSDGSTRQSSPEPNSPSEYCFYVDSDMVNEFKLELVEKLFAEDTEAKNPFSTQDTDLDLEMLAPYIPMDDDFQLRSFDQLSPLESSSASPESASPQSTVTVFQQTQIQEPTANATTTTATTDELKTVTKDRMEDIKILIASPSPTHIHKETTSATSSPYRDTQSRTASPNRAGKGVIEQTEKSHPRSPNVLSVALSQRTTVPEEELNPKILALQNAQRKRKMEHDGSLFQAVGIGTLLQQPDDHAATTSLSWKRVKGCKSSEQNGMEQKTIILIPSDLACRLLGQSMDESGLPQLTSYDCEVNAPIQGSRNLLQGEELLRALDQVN
Chain of Cytochrome P450 3A7 (Homo sapiens) (P24462 whole entry, looked up): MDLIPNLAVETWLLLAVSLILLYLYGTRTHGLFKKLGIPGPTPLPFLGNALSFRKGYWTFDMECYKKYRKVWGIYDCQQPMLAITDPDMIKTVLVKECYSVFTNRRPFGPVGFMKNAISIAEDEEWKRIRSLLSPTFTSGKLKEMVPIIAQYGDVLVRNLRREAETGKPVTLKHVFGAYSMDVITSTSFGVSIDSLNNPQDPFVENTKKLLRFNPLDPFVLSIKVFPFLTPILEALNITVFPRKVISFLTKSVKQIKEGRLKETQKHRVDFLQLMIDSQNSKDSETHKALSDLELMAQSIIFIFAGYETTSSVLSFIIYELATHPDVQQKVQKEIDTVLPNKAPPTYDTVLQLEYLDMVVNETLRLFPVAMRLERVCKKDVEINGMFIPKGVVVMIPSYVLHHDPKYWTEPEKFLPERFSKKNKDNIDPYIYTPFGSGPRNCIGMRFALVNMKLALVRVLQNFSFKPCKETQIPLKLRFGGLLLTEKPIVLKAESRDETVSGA

`O=C(O)CCCOc1ccc(Cl)cc1Cl`: the outcome in assay [1], in assay [2], in assay [4], in [5], in assay [6] and in assay [7] was inactive. In addition, the result (in assay [8]; in [9]; in assay [10]; in [11]; in assay [12]; with HGF (gene 3082)) was inactive. Further, the outcome in assay [13], in assay [14] and in [15] was inactive. The AC50 with CYP3A5 (gene 1577) is 36.5 µM (active); in assay [3], 10.1 µM (active).

For `CNC(=O)Oc1ccccc1OC(C)C`, the result (in assay [1]; in [2]; with CYP3A5 (gene 1577); in assay [3]; in assay [4]; in [6]) was inactive. Further, the molecule was called inactive in assay [7], in assay [17], in assay [8], in [9], in assay [10] and in assay [11]. For the same molecule, the molecule was called inactive (in assay [12]; with HGF (gene 3082); in assay [13]; in assay [14]; in assay [15]). In [16], the AC50 is 1.52 µM (active).

With `O=C(NC(=O)c1c(F)cccc1F)Nc1ccc(OC(F)(F)C(F)OC(F)(F)F)c(Cl)c1` (stereo not given), the molecule was called inactive (in assay [1]; in [2]; in assay [16]; in the assay with CYP3A5 (gene 1577); in [3]; in [4]). The call in [5], in assay [6], in assay [7], in assay [8], in assay [9] and in [10] was inactive. Moreover, the result (in assay [11]; in assay [12]; with HGF (gene 3082); in assay [13]; in [14]; in assay [15]) was inactive.

Take `CCC(C)(NC(=O)c1cc(Cl)c(C)c(Cl)c1)C(=O)CCl` (stereo not given): the result in assay [1], in [7], in [8], in assay [11], in assay [13] and in assay [14] was inactive. The result in assay [15] was inactive. Moreover, the AC50 was 75.7 µM (active) in assay [2]; 82.1 µM (active) in assay [16]; 89.6 µM (active) with CYP3A5 (gene 1577); 46.5 µM (active) in assay [3]; 74.9 µM (active) in assay [4]; 73.8 µM (active) in assay [5]. For the same molecule, the AC50 in assay [6] is 78.7 µM (active); in assay [9], 50.2 µM (active); in [10], 89.2 µM (active); in assay [12] it was 80.6 µM (active); in the assay with HGF (gene 3082), 77.4 µM (active).

As for `O=C(Nc1ccccc1)Nc1cnns1`, the AC50 is 50 µM (active) in [16]; 65.5 µM (active) in assay [3]; 73.5 µM (active) in assay [4]; 50 µM (active) in assay [5]; 65.3 µM (active) in [6]; 80.3 µM (active) in [8]. Besides, the results for the concentration at half-maximal activity (AC50) in assay [12] and in [13] were 73.7 µM (active) and 50 µM (active), respectively. Further, the call (with CYP3A5 (gene 1577); in assay [7]; in assay [17]; in [9]; in assay [10]; in assay [11]) was inactive. In addition, the molecule was called inactive (in the assay with HGF (gene 3082); in assay [14]).

Regarding `Cc1[nH]c(=O)n(C(C)(C)C)c(=O)c1Cl`, the molecule was classed as inactive (in assay [1]; in assay [2]; in assay [16]; with CYP3A5 (gene 1577); in [3]; in [4]). The outcome in [6], in [7], in [8], in assay [9], in assay [10] and in assay [11] was inactive. The molecule was classed as inactive (in assay [12]; with HGF (gene 3082); in [13]; in assay [14]; in assay [15]). For the same molecule, in assay [5], the AC50 was 18.8 µM (active).
